Data on 20 compounds can be found in PubChem BioAssay.

The nature of experiment [1]: antimalarial activity against Dd2 strain (AID 2302;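 active = growth inhibition above 50% at the single 2 µM test dose, taken to imply half-maximal potency below 2 µM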;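 also: 0% = DMSO untreated growth and 100% = chloroquine plus artemisinin killed control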). The following applies: P. falciparum Dd2 in RBCs, LDH growth readout, 72 h; at 2 µM; hits give high values.
Experiment [2] in a line: HepG2 cytotoxicity, primary screen, cytotoxicity control for P. falciparum antimalarial project, cell-based, ATP luminescence (AID 2303;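 active = inhibition above 50%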;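 also: 0% = DMSO wells and 100% = digitonin-killed cells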). The following applies: HepG2 viability, 24-48 h, at 10 µM, hits give high values.
Experiment [3] addresses L-lactate dehydrogenase (Plasmodium falciparum (isolate CDC / Honduras)) (UniProt Q27743). The experiment can be described thus: PfLDH activity inhibition – cell lysate, 3D7 strain, counter-screen for P. falciparum growth inhibition project (AID 2304).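 Also: 0% = vehicle and 100% = reference inhibitor.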 The following applies: P. falciparum 3D7 crude extract, LDH APAD/NBT absorbance; at 2 µM; hits give high values. Background: The purpose of a counterscreen is to sort out artefacts and off-target activity.

A short description of experiment [4]: inhibition of 3D7 malaria parasite growth – strain 3D7 (AID 2306).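 Also: 0% = DMSO wells and 100% = chloroquine plus artemisinin control wells.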 The following applies: P. falciparum 3D7 erythrocytic growth, LDH absorbance, 72 h; at 2 µM; hits give high values.
In experiment [5] the target is Calcium-dependent protein kinase 1 (Plasmodium falciparum (isolate 3D7)) (UniProt P62344). The experiment can be described thus: PfCDPK1 kinase inhibitors, biochemical, TCAMS library (AID 1159585; cut-off not given, nearly all actives have IC50 up to about 0.98 µM;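 also: inhibitors leave more ATP so luminescence rises with inhibition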). The following applies: recombinant PfCDPK1, Kinase-Glo ATP depletion luminescence.
Experiment [6] deals with Plasmodium falciparum protein kinase 6 (PK6, PF3D7_1337100) (UniProt Q8IDW1). The experiment can be described thus: PfPK6 kinase inhibitors, biochemical, TCAMS library (AID 1159586). The following applies: recombinant PfPK6, Kinase-Glo ATP depletion luminescence. In general terms: Kinase-Glo reads ATP consumption through a luciferase reaction.
Experiment [7] deals with Protein kinase 7 (PK7), Plasmodium falciparum 3D7 (PF3D7_0213400) (UniProt Q7YTF7). In words: inhibition of Plasmodium PK7 catalytic activity – biochemical, TCAMS antimalarial set, Kinase-Glo luminescence (AID 1159587). The following applies: recombinant PfPK7, Kinase-Glo ATP depletion luminescence.
For experiment [8], the target named is Calcium-dependent protein kinase 4 (Plasmodium falciparum (isolate 3D7)) (UniProt Q8IBS5). The experiment can be described thus: PfCDPK4 kinase inhibitors, biochemical, TCAMS library (AID 1159588; cut-off not given, nearly all actives have IC50 up to about 0.91 µM). The following applies: recombinant PfCDPK4, Kinase-Glo ATP depletion luminescence.

Structures are written as SMILES. Values without a mark were called inactive. For some of these results: Results with a measured potency or affinity are listed apart. Active and inactive are the calls of the source. Unless noted, no rule for the calls is given here.

Plasmodium falciparum protein kinase 6 (PK6, PF3D7_1337100), sequence (Q8IDW1 1-305): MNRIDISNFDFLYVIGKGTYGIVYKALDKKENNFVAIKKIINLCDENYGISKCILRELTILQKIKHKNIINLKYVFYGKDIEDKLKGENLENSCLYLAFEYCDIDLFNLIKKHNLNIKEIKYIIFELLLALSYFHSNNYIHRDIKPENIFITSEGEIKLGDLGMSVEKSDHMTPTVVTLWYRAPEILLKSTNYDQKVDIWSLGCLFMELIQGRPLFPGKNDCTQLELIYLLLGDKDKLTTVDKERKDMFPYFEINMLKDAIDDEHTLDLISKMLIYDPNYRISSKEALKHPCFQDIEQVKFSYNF
Protein kinase 7 (PK7), Plasmodium falciparum 3D7 (PF3D7_0213400), sequence (Q7YTF7 1-343): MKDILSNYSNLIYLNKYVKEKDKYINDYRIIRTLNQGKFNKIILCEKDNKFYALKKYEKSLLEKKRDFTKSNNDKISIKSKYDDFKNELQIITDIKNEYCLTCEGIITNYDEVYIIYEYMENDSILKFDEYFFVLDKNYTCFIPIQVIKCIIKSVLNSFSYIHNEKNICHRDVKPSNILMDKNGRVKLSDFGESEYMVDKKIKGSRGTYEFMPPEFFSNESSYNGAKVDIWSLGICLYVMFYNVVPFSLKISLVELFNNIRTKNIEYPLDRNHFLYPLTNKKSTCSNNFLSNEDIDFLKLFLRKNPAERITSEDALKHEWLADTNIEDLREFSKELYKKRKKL
L-lactate dehydrogenase (Plasmodium falciparum (isolate CDC / Honduras)), sequence (Q27743 whole entry, looked up): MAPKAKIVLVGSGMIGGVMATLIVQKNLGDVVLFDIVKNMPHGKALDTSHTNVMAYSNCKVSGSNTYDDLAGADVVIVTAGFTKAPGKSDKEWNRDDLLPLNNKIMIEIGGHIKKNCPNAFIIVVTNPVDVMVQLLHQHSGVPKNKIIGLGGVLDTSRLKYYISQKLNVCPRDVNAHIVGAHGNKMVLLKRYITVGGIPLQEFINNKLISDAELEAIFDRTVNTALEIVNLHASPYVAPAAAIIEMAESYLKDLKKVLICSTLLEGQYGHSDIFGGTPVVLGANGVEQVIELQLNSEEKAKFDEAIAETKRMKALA
Calcium-dependent protein kinase 4 (Plasmodium falciparum (isolate 3D7)), sequence (Q8IBS5 whole entry, looked up): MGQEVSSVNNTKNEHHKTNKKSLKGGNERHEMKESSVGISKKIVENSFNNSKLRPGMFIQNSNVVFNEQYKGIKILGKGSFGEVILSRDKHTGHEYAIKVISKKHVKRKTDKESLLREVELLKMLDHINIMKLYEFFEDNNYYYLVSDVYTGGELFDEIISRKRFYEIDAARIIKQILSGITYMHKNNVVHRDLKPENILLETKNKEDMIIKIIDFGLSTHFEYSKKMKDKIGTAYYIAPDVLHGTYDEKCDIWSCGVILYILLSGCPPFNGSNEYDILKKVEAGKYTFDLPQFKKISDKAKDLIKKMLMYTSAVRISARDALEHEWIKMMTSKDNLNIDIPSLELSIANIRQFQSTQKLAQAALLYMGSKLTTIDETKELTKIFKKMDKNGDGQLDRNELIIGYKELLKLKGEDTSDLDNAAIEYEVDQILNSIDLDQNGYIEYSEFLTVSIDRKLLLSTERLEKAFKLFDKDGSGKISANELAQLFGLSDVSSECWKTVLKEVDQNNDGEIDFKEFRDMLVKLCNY
Calcium-dependent protein kinase 1 (Plasmodium falciparum (isolate 3D7)), sequence (P62344 whole entry, looked up): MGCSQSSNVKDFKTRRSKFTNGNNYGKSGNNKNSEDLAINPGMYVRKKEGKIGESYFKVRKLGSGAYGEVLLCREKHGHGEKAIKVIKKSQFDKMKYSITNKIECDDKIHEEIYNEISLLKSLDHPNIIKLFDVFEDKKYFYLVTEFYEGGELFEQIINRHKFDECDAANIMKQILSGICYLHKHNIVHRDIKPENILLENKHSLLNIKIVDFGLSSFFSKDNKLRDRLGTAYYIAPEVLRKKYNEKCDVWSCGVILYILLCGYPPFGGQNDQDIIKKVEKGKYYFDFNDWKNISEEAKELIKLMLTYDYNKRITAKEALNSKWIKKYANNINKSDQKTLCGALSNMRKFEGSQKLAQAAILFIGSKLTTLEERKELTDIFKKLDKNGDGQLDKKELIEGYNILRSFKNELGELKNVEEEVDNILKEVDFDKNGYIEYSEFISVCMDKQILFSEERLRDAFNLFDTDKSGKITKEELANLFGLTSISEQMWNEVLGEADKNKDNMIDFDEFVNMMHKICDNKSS

In the case of `COCCNCc1cccc(-c2ccc3nccc(Nc4cc(O)ccc4C)c3c2)c1`, the growth inhibition in experiment [1] is 92% (active); in experiment [4], 101% (active). Moreover, the inhibition in experiment [2] was -1%; in experiment [3], 4%. In addition, the result in experiment [5], in experiment [6], in experiment [7] and in experiment [8] was inactive.

As to `O=C1OC2(CN1CC1CCN(Cc3ccc(O)cc3Cl)C1)c1ccccc1-c1ccccc12` (stereo not given), the growth inhibition in experiment [1] and in experiment [4] was 84% (active) each time. In addition, the inhibition in experiment [2] is 16%; in experiment [3], 2%. The result in experiment [5], in experiment [6], in experiment [7] and in experiment [8] was inactive.

As for `CCCNCc1ccc(-c2ccc(CN(CCOC)C(=O)c3nn(-c4ccccc4)nc3C)cc2)nc1`, the results for the growth inhibition in experiment [1] and in experiment [4] were 71% (active) and 99% (active), respectively. The inhibition in experiment [2] is 18%; in experiment [3] it was 3%. The outcome in experiment [5], in experiment [6], in experiment [7] and in experiment [8] was inactive.

In the case of `CCCOc1cc(Cc2cnc(N)nc2N)cc(OC)c1OC`, the results for the growth inhibition in experiment [1] and in experiment [4] were 1% and 85% (active), respectively. Also, the results for the inhibition in experiment [2] and in experiment [3] were 21% and 8%, respectively. Further, the result in experiment [5], in experiment [6], in experiment [7] and in experiment [8] was inactive.

As for `CCn1ncc2c(NC3CCOCC3)c(CNC(=O)c3ccnn3C)c(C)nc21`, the growth inhibition in experiment [1] and in experiment [4] was 98% (active) throughout. The inhibition was -11% in experiment [2] and -2% in experiment [3]. Moreover, the result in experiment [5], in experiment [6], in experiment [7] and in experiment [8] was inactive.

As for `COC(=O)c1ccc(-c2ccc(-c3cccnc3)cc2C)cc1`, the growth inhibition was 98% (active) in experiment [1] and 100% (active) in experiment [4]. Further, the inhibition was 81% (active) in experiment [2] and 3% in experiment [3]. In addition, the outcome in experiment [5], in experiment [6], in experiment [7] and in experiment [8] was inactive.

Consider `OCC1CCN(Cc2ccc(-c3ccc(-c4nc5ccc(F)cc5[nH]4)s3)cc2)CC1`, for which the values for the growth inhibition in experiment [1] and in experiment [4] were 98% (active) and 101% (active), respectively. The inhibition in experiment [2] was 14%; in experiment [3], -3%. For the same compound, the result in experiment [5], in experiment [6], in experiment [7] and in experiment [8] was inactive.

Regarding `CNCc1cccc2[nH]c(-c3csc(Cc4cc(Cl)ccc4OCC(C)C)n3)nc12`, the values for the growth inhibition in experiment [1] and in experiment [4] were 33% and 100% (active), respectively. In addition, the inhibition in experiment [2] is 9%; in experiment [3] it was -4%. The result in experiment [5], in experiment [6], in experiment [7] and in experiment [8] was inactive.

For `Cc1ccc(CN2CCCN(Cc3ccc(C(=O)Nc4ccc(Cl)cc4)cc3)CC2)s1`, the figures for the growth inhibition in experiment [1] and in experiment [4] were 5% and 85% (active), respectively. For the same compound, the inhibition in experiment [2] was 53% (active); in experiment [3], 3%. Besides, the outcome in experiment [5], in experiment [6], in experiment [7] and in experiment [8] was inactive.

As to `O=C(/C=C/c1ccccc1F)NC1CCC(CCN2CCc3ccc(-c4cccnc4)cc3CC2)CC1` (stereo not given), the figures for the growth inhibition in experiment [1] and in experiment [4] were 5% and 92% (active), respectively. Moreover, the inhibition in experiment [2] is 34%; in experiment [3], -4%. Moreover, the outcome in experiment [5], in experiment [6], in experiment [7] and in experiment [8] was inactive.

On to `O=C(/C=C/c1ccc(Cl)c(Cl)c1)N1CCC(CN2CCC(c3nc4ccccc4n3CCCO)CC2)CC1`, for which the values for the growth inhibition in experiment [1] and in experiment [4] were -4% and 96% (active), respectively. Besides, the inhibition in experiment [2] was 60% (active); in experiment [3] it was -8%. For the same compound, the result in experiment [5], in experiment [6], in experiment [7] and in experiment [8] was inactive.

Turning to `CCN(CC)CCCC(C)Nc1ccnc2[nH]c3ccccc3c12` (stereo not given), the results for the growth inhibition in experiment [1] and in experiment [4] were 38% and 82% (active), respectively. Moreover, the inhibition is 0% in experiment [2] and 6% in experiment [3]. Also, the outcome in experiment [5], in experiment [6], in experiment [7] and in experiment [8] was inactive.

Consider `CCN1CCN(c2cc(C)c3cc(NC(=O)c4ccc(Br)o4)ccc3n2)CC1`, for which the growth inhibition in experiment [1] was 13%; in experiment [4], 98% (active). For the same compound, the results for the inhibition in experiment [2] and in experiment [3] were -8% and -7%, respectively. For the same compound, the result in experiment [5], in experiment [6], in experiment [7] and in experiment [8] was inactive.

With `CC(C)CCN1CCC(Oc2ccc(NC(=O)c3ccco3)cc2Cl)CC1`, the growth inhibition was 93% (active) in experiment [1] and 95% (active) in experiment [4]. Besides, the inhibition in experiment [2] was 1%; in experiment [3] it was 3%. Further, the outcome in experiment [5], in experiment [6], in experiment [7] and in experiment [8] was inactive.

Turning to `CC(=O)Nc1nc(C(=O)Nc2ccc(-c3ccc(-c4nc5ccccc5[nH]4)cc3)cc2)cs1`, the growth inhibition was 53% (active) in experiment [1] and 100% (active) in experiment [4]. Also, the figures for the inhibition in experiment [2] and in experiment [3] were 38% and -5%, respectively. Besides, the result in experiment [5], in experiment [6], in experiment [7] and in experiment [8] was inactive.

As to `COC(=O)c1noc(C)c1I`, the growth inhibition in experiment [1] is 2%; in experiment [4] it was 99% (active). In addition, the results for the inhibition in experiment [2] and in experiment [3] were 5% and -9%, respectively. In addition, the outcome in experiment [5], in experiment [6], in experiment [7] and in experiment [8] was inactive.

In the case of `O=S(=O)(c1ccc(OC(F)(F)F)cc1)C1C[C@H]2CC[C@@H](C1)N2S(=O)(=O)c1ccc(Cl)c(C(F)(F)F)c1` (stereo not given in full), the growth inhibition in experiment [1] was 95% (active); in experiment [4], 100% (active). Further, the results for the inhibition in experiment [2] and in experiment [3] were 1% and -5%, respectively. Moreover, the result in experiment [5], in experiment [6], in experiment [7] and in experiment [8] was inactive.

Regarding `OC(CNc1cccc(Cl)c1)Cn1c2ccc(Cl)cc2c2cc(Cl)ccc21` (stereo not given), the figures for the growth inhibition in experiment [1] and in experiment [4] were 33% and 95% (active), respectively. Further, the inhibition in experiment [2] was 8%; in experiment [3] it was 6%. For the same compound, the outcome in experiment [5], in experiment [6], in experiment [7] and in experiment [8] was inactive.

As to `COc1cc2c(cc1OCCN1CCC(N3CCCCC3)CC1)N(C(=O)/C=C/c1ccccc1OC(F)(F)F)CC2`, the growth inhibition in experiment [1] is 93% (active); in experiment [4] it was 101% (active). In addition, the inhibition in experiment [2] is 64% (active); in experiment [3], -7%. Besides, the outcome in experiment [5], in experiment [6], in experiment [7] and in experiment [8] was inactive.

Turning to `O=C(NCCc1ccccc1)N(Cc1ccccc1-c1ccc(CNC2CCCC2)cc1)C1CCN(Cc2ccccc2)CC1`, the growth inhibition in experiment [1] was 95% (active); in experiment [4], 96% (active). Besides, the inhibition in experiment [2] is 96% (active); in experiment [3] it was 1%. The outcome in experiment [5], in experiment [6], in experiment [7] and in experiment [8] was inactive.

Usually inhibition stands for the relative decrease from the control value, in per cent.
